Experimental data taken from PubChem BioAssay AID434973 (Sanford-Burnham Center for Chemical Genomics, 2010).
Out of some 330,000 compounds screened, about 4,900 (1.5%) were called active.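 How the source made its calls: active means inhibition above about 50% at the single test dose (limit read from the data); inactive means the rest.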 The full list was thinned out, with actives kept by preference.

What follows are molecules tested against Sentrin-specific protease 7 (Homo sapiens) (UniProt Q9BQF6) (assay: SENP7 protease inhibitors, primary screen, biochemical, luminescence, uHTS (AID 434973;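 further: plate controls were DMSO with enzyme for no effect and no enzyme buffer wells for full effect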)). Details: recombinant SENP7, Z-RLRGG-aminoluciferin luminescence, 40 min; at 5 µM; active compounds read high.

| Compound | inhibition |
| --- | --- |
| Cc1nc2nc(COc3ccccc3)[nH]n2c(=O)c1Cc1ccccc1 | -6.63% (inactive) |
| CCNC(=O)CC1C(=O)N(c2ccc(F)cc2)C(=O)N1CCc1sccc1C (configuration not stated) | 7.13% (inactive) |
| O=C(OCC(=O)N1CCOCC1)c1ccc2ccccc2c1 | 4.44% (inactive) |
| O=C(CCNS(=O)(=O)c1cccs1)N1CCN(c2ccc(F)cc2)CC1 | -1.51% (inactive) |
| Cc1ccccc1Nc1scc(-c2ccc(Br)cc2)[n+]1-c1ccccc1C | 0.441% (inactive) |
| Cc1ccc2cc(/C=N/Nc3ccc(C(=O)O)cc3)c(Cl)nc2c1 | -6.79% (inactive) |
| COc1ccc(/C=C2\CCc3ccccc3C2=O)c(OC)c1OC | -0.625% (inactive) |
| CN(C(=O)CSc1nncc2ccccc12)C1CCCCC1 | -7.84% (inactive) |
| COCCn1c(SC(C)C(=O)NC2CC2)nnc1-c1cccc(C)c1 (configuration not stated) | 1.39% (inactive) |
| COc1cccc(NC(=O)CN(C)C(=O)c2ccccc2CCc2ccccc2)c1 | -9.77% (inactive) |
| Cn1c(Nc2cccc(Cl)c2)nc2ccccc21 | 4.17% (inactive) |
| CCOc1ccc(S(=O)(=O)Nc2ccncc2)c(C)c1C | -7.98% (inactive) |
| COc1ccc(N2C(=O)CCC(C(=O)Nc3ccccn3)C2c2ccc(OC)c(OC)c2)cc1 (configuration not stated) | 9.84% (inactive) |
| O=C(COC(=O)c1ccc(O)cc1)Nc1nccs1 | -6.7% (inactive) |
| Cc1ccn2cc(C(=O)NC3CCN(Cc4ccccc4)CC3)nc2c1 | 5.68% (inactive) |
| CC(=O)Nc1ccc(S(=O)(=O)N2CCC(C(=O)N[C@@H](Cc3ccccc3)C(=O)O)CC2)cc1 | -6.11% (inactive) |
| O=C1c2ccccc2NC(c2ccccn2)N1NS(=O)(=O)c1ccccc1 (configuration not stated) | 0.965% (inactive) |
| CC(NC(=O)Nc1cccc([N+](=O)[O-])c1)c1ccc2c(c1)OCO2 (configuration not stated) | 3.89% (inactive) |
| Cc1cccc(/C(N)=N/OC(=O)c2ccccc2Cl)c1 | 98.2% (active) |
| CN1C(=O)/C(=N/OC(=O)c2ccccc2Br)c2ccccc21 | 4.98% (inactive) |
| CC(C)Oc1ccc(Oc2ccc(C(F)(F)F)cn2)cc1 | -3.04% (inactive) |
| COc1ccc(C(=O)Nc2nc(-c3ccc(OC)cc3)c(-c3ccc([N+](=O)[O-])cc3)s2)cc1 | -0.702% (inactive) |
| COc1cc(/C=N/Nc2nc3ccccc3s2)ccc1O | 81.9% (active) |
| CC(C)Oc1ccc(C(=O)NCC(=O)Nc2ccc3c(c2)CCC3)cc1 | 3.44% (inactive) |
| CSc1ccccc1-c1nnc(-c2ccc(Cl)cc2)o1 | 28.1% (inactive) |
| Cc1ccc(/C=N/NC(=O)c2sccc2OCc2ccc(F)cc2)cc1 | -13.6% (inactive) |

| Compound | inhibition |
| --- | --- |
| CCOC(=O)c1ccc(Nc2cc(C)nc3nc(C)nn23)cc1 | 0.148% (inactive) |
| O=C(Nc1ccc(Cl)cc1)Nc1ccc(C(=O)N2CCOCC2)cc1 | 11.1% (inactive) |
| CN(C(=O)c1cc2c(=O)n3ccccc3nc2s1)C1CCCCC1 | -3.91% (inactive) |
| O=C(Nc1ccc(-c2nnc(-c3ccccc3)o2)cc1)C1CCCO1 (configuration not stated) | 60.2% (active) |
| CCNC(=S)N1CCN(CCN=CC2=C(O)CC(C)(C)CC2=O)CC1 | -0.44% (inactive) |
| Cc1ccc(NC(=O)c2cc(-c3ccccc3O)n[nH]2)cc1C | -11.8% (inactive) |
| Cc1ccc(S(=O)(=O)N(C)C)cc1NC(=O)C(C)OC(=O)c1ccc2ccccc2n1 (configuration not stated) | 6.08% (inactive) |
| C=CCn1c(SCC(=O)c2c(N)n(C)c(=O)n(C)c2=O)nc2sc(CC)cc2c1=O | -1.46% (inactive) |
| COc1cc(C(=O)NCc2nnc(SCC(=O)Nc3nc4ccc(C)cc4s3)o2)cc(OC)c1OC | 3.97% (inactive) |
| COc1ccccc1CN(C)C(=O)c1cc2ccccc2o1 | 6.76% (inactive) |
| Cc1cc(O)c(NC(=O)c2ccc(C)c([N+](=O)[O-])c2)cc1C | -7.98% (inactive) |
| CN(C)C(=O)c1ccc(NC(=O)COC(=O)c2cc3c(s2)CCCCC3)cc1 | -2.04% (inactive) |
| COc1ccccc1C(=O)Nc1ccc(NC(=O)c2ccco2)c(C)c1 | 50.6% (active) |
| CCNC(=O)N1CCCC(C(=O)c2ccc(-c3ccccc3)cc2)C1 (configuration not stated) | 3.16% (inactive) |
| COc1cc(SC)ccc1C(=O)N(Cc1ccccc1)c1ccccc1 | -1.54% (inactive) |
| Cc1ccc(S(=O)(=O)N2CCOCC2)cc1NC(=O)CSc1nnc(N)s1 | -5.72% (inactive) |
| COc1ccc2[nH]c(C(=O)Nc3ccccc3Cl)cc2c1 | 6.38% (inactive) |
| CCc1ccc2oc(-c3ccc(N)cc3)nc2c1 | 97.1% (active) |
| Cc1ccccc1C(=O)NC(=S)Nc1ccc(N2CCN(C(=O)c3ccccc3)CC2)cc1 | -6.96% (inactive) |
| Cc1csc(SCC(=O)Nc2sccc2C#N)n1 | 94% (active) |
| O=C(NC(=S)N1CCN(Cc2ccccc2)CC1)c1ccccc1 | 2.02% (inactive) |
| CCCCCc1ccc(-c2ccc(OCC)cc2)nc1 | 11.8% (inactive) |
| CCOC(=O)c1cnc2sccn2c1=O | 0.0796% (inactive) |
| COc1ccc(OCC(O)CN(C)C(=O)C(C)Oc2ccccc2)cc1 (configuration not stated) | 11.8% (inactive) |
| Cn1cccc1C(=O)OCC(=O)c1ccc(Br)s1 | 82.4% (active) |
| COc1cccc(-c2nc3cc(C)ccc3o2)c1 | 99.9% (active) |

| Compound | inhibition |
| --- | --- |
| CCc1ccc(NC(=O)COC(=O)c2cccs2)cc1 | 17.2% (inactive) |
| CN(CCO)c1ccc(/C=N/Nc2nncc3ccccc23)cc1 | 93% (active) |
| c1ccc(Nc2nc(-c3ccncc3)cs2)nc1 | 85.5% (active) |
| CC(C)c1ccc(NC(=O)CCN2C(=O)c3ccc([N+](=O)[O-])cc3C2=O)cc1 | -0.0494% (inactive) |
| COc1cc2ccccc2cc1C(=O)Nc1nc(C)c(C(C)=O)s1 | -4.32% (inactive) |
| Cn1ncc(N2CCN(S(=O)(=O)c3ccc(Br)cc3)CC2)c(Cl)c1=O | -5.83% (inactive) |
| Cc1nc(Cl)cc(N/N=C/c2ccccc2)n1 | 4.74% (inactive) |
| COc1ccc(S(=O)(=O)N2CCN(c3cnccn3)CC2)cc1 | 4.46% (inactive) |
| C=CCNC(=S)N1CCN(CCN=Cc2c(C)[nH]n(-c3ccc([N+](=O)[O-])cc3)c2=O)CC1 | 87.2% (active) |
| Cc1ccccc1Nc1c([N+](=O)[O-])ccc2nonc12 | -0.26% (inactive) |
| O=C(COC(=O)/C=C/c1cccs1)NC1CCCCC1 | 6.28% (inactive) |
| Cn1c(=O)c2c(ncn2CC(=O)N/N=C/c2cn[nH]c2-c2ccc(F)cc2)n(C)c1=O | 1.2% (inactive) |
| CCCS(=O)(=O)N1CCCC(C(=O)NCCN2CCCCC2C)C1 (configuration not stated) | 4.11% (inactive) |
| COc1ccc(-c2[nH]nc(-c3ccccc3)c2-c2nc3ccccc3[nH]2)cc1 | 1.53% (inactive) |
| COc1ccc(CCNC(=O)C(=O)NCC2OCCN2S(=O)(=O)c2ccc(OC)c(C)c2)cc1 (configuration not stated) | 2.59% (inactive) |
| O=C(NCc1ccccn1)Nc1ccc(Cl)cc1 | 0.805% (inactive) |
| O=C(Nc1ccc(NC(=O)c2ccc3c(c2)OCO3)cc1)c1cccc(Cl)c1 | 1.85% (inactive) |
| COc1ccc(S(=O)(=O)n2nc(C)c(S(=O)(=O)N3CCOCC3)c2C)cc1 | -1.04% (inactive) |
| CCn1cc(C(=O)NCCCN2CCCCCC2)c(=O)c2cc(S(=O)(=O)N3CCc4ccccc4C3)ccc21 | 7.21% (inactive) |
| Clc1ccc(COn2c(-c3ccc(Cl)cc3Cl)nc3ncccc32)cc1 | 0.814% (inactive) |
| C=CCN(C(=O)Nc1ccc2c(c1)nc(C)n2C)c1ccccc1 | 5.72% (inactive) |
| CSCCC1NC2(C(=O)Nc3ccc(Cl)cc32)[C@@H]2C(=O)N(C3CCCC3)C(=O)[C@H]12 (some centres not stated) | 10.2% (inactive) |
| COc1ccc(CN2CCOC2=O)cc1OC | 0.943% (inactive) |
| CC(=O)Oc1ccc(-c2nc3c(C)cccc3c(=O)o2)cc1 | -7.63% (inactive) |
| O=C(CSc1nnc(COc2ccc(Cl)cc2)n1Cc1ccco1)N1CCNC1=O | -0.0156% (inactive) |
| COC(=O)c1ccc(/C=C/c2c(-c3ccc(OC)cc3)sc3ccccc23)cc1 | 3.42% (inactive) |

| Compound | inhibition |
| --- | --- |
| Cn1c(NC(=O)c2ccccc2)nc2ccccc21 | 77.2% (active) |
| CCCc1nc2oc3c(OCC)ncnc3c2c2c1COC(C)(C)C2 | -3.93% (inactive) |
| Cc1cccc(NC(=O)c2cc(N3C(=O)CCC3=O)ccc2Cl)n1 | 6.63% (inactive) |
| Cc1cc(C(=O)N/N=C/c2ccc(N3CCOCC3)cc2)c(C)o1 | 85.5% (active) |
| CC(C)c1ccc(C2C(C#N)=C(N)Oc3c2oc(CO)cc3=O)cc1 (configuration not stated) | 3.37% (inactive) |
| COc1ccc(C(=O)/C=C/Nc2ccccn2)cc1 | 99.2% (active) |
| Cc1ccc(-n2cc3ccc([N+](=O)[O-])cc3n2)cc1 | 87.9% (active) |
| c1ccc(-n2nc3ccccc3n2)cc1 | 1.86% (inactive) |
| COc1ccccc1NC(=O)c1ccc(N2CC3CC(C2)c2cccc(=O)n2C3)c(NC(=O)c2cccnc2)c1 (configuration not stated) | 70.4% (active) |
| Cc1ccn2c(=O)c(C(=O)NCCC3=CCCCC3)c(O)nc2c1 | 9.74% (inactive) |
| COc1ccc(OC)c(CNC(=O)c2cc(=O)[nH]c3ccc(S(=O)(=O)N4CCCC4)cc23)c1 | 0.442% (inactive) |
| COc1ccccc1-n1c(-c2cc(-c3ccco3)[nH]n2)n[nH]c1=S | 2.77% (inactive) |
| CS(=O)(=O)N1CCCC(C(=O)N2CCOCC2)C1 (configuration not stated) | -2.39% (inactive) |
| CCNC(=S)N1CCC(c2nc3cc(C)c(C)cc3[nH]2)CC1 | 1.02% (inactive) |
| COc1ccccc1OCC(=O)O/N=C(\N)c1ccccn1 | 7.18% (inactive) |
| O=C(CSC(=S)N1CCOCC1)c1ccccc1 | 62.7% (active) |
| CCc1nnc(NC(=O)c2c(O)c3c([nH]c2=O)CCCC3)s1 | -5.71% (inactive) |
| Fc1ccccc1/C=N/Nc1cc(N2CCCCC2)ncn1 | 69.8% (active) |
| CCCCCCSc1ccc(-c2nc3ccc(Cl)cn3c2NCc2ccccc2)cc1 | -2.53% (inactive) |
| CCCCn1c(N)c(N(CCC(C)C)C(=O)CC2OC(=O)c3ccccc32)c(=O)[nH]c1=O (configuration not stated) | 0.323% (inactive) |
| CC(C)Sc1ncnc2c1cnn2-c1ccccc1 | 45.7% (inactive) |
| CSCc1ccc(C(=O)Nc2cc(C)cc(C)c2)cc1 | 75.3% (active) |
| CC1=NNC(=O)C1CCC(=O)N/N=C(\C)c1ccc(Cl)cc1 (configuration not stated) | 0.851% (inactive) |
| Clc1ccc(Nc2ccc3ccccc3n2)cc1 | 89.6% (active) |
